# Reference: PubChem BioAssay (NCATS)
# Results filed as inconclusive are left out. Activity calls are given as the source filed them. Unless noted, the call rests on the fitted dose curve; in most records, active means well fitted curve in the direction sought with a large enough effect; inconclusive means small, poorly fitted or top-dose-only effect, or another doubt; inactive means no such curve, though single readings can be large; an effect the other way counts as inactive or inconclusive.
# Key:
# [1] = biological target: Guanidinoacetate N-methyltransferase (Homo sapiens) (UniProt Q14353); test: Confirmatory Screen for Target Class Profiling of Small Molecule Inhibitors of Methyltransferases (AID 1745852; calls by dose curve; further: potency means the concentration at half of the fitted maximal effect; on activity change, negative = inhibition: on the % scale 0 is the no-effect control and ±100 the full control effect); settings: MTase-Glo luminescence, SAH detection, recombinant enzyme; activity change, negative = inhibition: at 57.3 µM (top of the series)
# [2] = biological target: Nicotinamide N-methyltransferase (Homo sapiens) (UniProt P40261); test: as above; settings: MTase-Glo luminescence, SAH detection, recombinant enzyme; measured here: NNMT max response; stronger effect = lower value
# Chain of Nicotinamide N-methyltransferase (Homo sapiens) (P40261 whole entry, looked up): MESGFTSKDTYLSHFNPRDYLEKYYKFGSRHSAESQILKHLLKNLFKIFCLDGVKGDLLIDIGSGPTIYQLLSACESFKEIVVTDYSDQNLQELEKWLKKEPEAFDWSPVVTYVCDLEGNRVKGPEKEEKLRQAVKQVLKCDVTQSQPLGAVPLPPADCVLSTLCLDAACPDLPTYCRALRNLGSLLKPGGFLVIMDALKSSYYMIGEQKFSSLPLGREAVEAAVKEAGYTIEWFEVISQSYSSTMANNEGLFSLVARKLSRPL
# [3] = biological target: Phenylethanolamine N-methyltransferase (Homo sapiens) (UniProt P11086); test: as above; settings: MTase-Glo luminescence, SAH detection, recombinant enzyme; measured here: PNMT max response; stronger effect = lower value
# Chain of Phenylethanolamine N-methyltransferase (Homo sapiens) (P11086 whole entry, looked up): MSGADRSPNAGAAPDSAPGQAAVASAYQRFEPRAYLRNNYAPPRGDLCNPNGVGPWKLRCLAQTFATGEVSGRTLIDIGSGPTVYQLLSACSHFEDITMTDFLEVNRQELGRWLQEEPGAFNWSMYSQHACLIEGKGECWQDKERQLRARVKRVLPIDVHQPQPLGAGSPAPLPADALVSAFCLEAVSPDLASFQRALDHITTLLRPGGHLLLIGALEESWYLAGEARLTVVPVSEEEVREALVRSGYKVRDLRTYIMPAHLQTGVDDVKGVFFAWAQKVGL
# [4] = biological target: Nuclear receptor subfamily 1 group I member 3 (Homo sapiens) (UniProt Q14994); test: Primary qHTS for antagonist of constitutive androstane receptor (CAR) against the NCATS DSHEA and TCM libraries (AID 1794836); settings: CAR reporter cell assay, antagonist mode, luciferase; series mostly up to 40 µM;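 further: HepG2 cells stably expressing hCAR with CYP2B6 luciferase reporter stimulated by CITCO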
# Chain of Nuclear receptor subfamily 1 group I member 3 (Homo sapiens) (Q14994 whole entry, looked up): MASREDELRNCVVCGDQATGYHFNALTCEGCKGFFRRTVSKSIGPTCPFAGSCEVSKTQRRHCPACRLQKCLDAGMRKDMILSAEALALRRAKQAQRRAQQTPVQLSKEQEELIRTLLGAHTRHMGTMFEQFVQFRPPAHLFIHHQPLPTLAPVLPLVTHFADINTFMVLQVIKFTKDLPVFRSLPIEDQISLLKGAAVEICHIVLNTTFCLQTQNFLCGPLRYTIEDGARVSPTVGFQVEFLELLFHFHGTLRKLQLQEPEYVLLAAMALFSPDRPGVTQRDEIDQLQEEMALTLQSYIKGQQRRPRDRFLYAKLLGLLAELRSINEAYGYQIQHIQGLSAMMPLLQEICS
# How it was run: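 Antagonist mode: CAR reporter luminescence (ONE-Glo) in HepG2-CYP2B6-hCAR cells stimulated with 48 uM CITCO (final) over 24 h at 37 C, compounds titrated; viability read first by CellTiter-Fluor fluorescence.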
# [5] = Viability counterscreen for antagonist of constitutive androstane receptor (CAR) against the NCATS DSHEA and TCM libraries (AID 1794837); settings: CAR reporter cell line viability counterscreen, qHTS; series mostly up to 40 µM;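 further: compound exposure lasted 24 h before viability reading; 0% is about no effect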
# How it was run: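 Fluorescence from CellTiter-Fluor reports live-cell protease activity in HepG2-CYP2B6-hCAR cells treated for 24 h with substances alongside 48 uM CITCO.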
# [6] = Viability counterscreen for agonist of constitutive androstane receptor (CAR) against the NCATS DSHEA and TCM libraries (AID 1794838); settings: HepG2 cell viability counterscreen, CAR agonist assay; series mostly up to 40 µM; further: 0% is about no effect
# How it was run: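 In agonist mode, PK11195 is added at 0.75 uM final to HepG2-CYP2B6-hCAR cells dosed with test substances. Cultures incubate 24 h at 37C before a protease-based fluorogenic viability readout.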
# [7] = biological target: Nuclear receptor subfamily 1 group I member 3 (Homo sapiens) (UniProt Q14994); test: Primary qHTS for agonist of constitutive androstane receptor (CAR) against the NCATS DSHEA and TCM libraries (AID 1794839); settings: CAR agonist reporter cells, qHTS luminescence; further: potency means the concentration at half of the fitted maximal effect
# How it was run: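 Cells stably carrying hCAR and a CYP2B6 reporter (HepG2 background) are seeded and allowed 5 h to adhere. Substances at multiple concentrations are added alongside 0.75 µM PK11195, and luciferase signal is measured after 24 h.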
# [8] = HepG2 viability counterscreen (readout 2: ATP content) against the NCATS DSHEA and TCM libraries (AID 1794840); settings: ATP content luminescence; series mostly up to 27.3 µM;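 further: HepG2 cells exposed to substances for about 24 h; 0% is about no effect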
# How it was run: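 Cytotoxicity was assessed in HepG2 cells plated at 1,000 cells/well and exposed for about 24 hours to a concentration series. Protease activity and ATP content were measured sequentially in each well.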
# [9] = NCATS anti-infectives library activity on HEK293 viability as a counter-qHTS vs the C. elegans viability qHTS (AID 1745854); settings: HEK293 viability counter-screen; series mostly up to 41.8 µM;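 further: HEK293 cells exposed to compounds for 24 hr before the viability read; on the % scale 0 is the no-effect control and ±100 the full control effect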
# Text: Assay Development and Screening Technology Laboratory (ADST)
# National Center for Advancing Translational Sciences (NCATS), Rockville, MD
# National Institute of Health (NIH), Bethesda, Maryland
# Caenorhabditis elegans has helped elucidate the evolutionarily conserved genetics underlying pathways and cellular processes implicated in human disease and may be ideally positioned to reveal novel pharmacological properties of exiting drugs. The organism's short life cycle and microscopic size is applicable to the technical requirements of high-throughput screening. Here a quantitative high-throughput screening (qHTS)-based forward chemical biology platform has been developed using C. elegans. 384-well microtiter plate laser scanning cytometry was used in the rapid detection and quantification of the fluorescent protein-encoded phenotype to score worm viability. […]
# 1. […] P. (2006) Quantitative high-throughput screening: A titration-based approach that efficiently identifies biological activities in large chemical libraries, P Natl Acad Sci USA 103, 11473-11478.
# 2. […] P., and Inglese, J. (2006) Fluorescent protein-based cellular assays analyzed by laser-scanning microplate cytometry in 1536-well plate format, Method Enzymol 414, 566-589. […]
# SEQUENCE No. (e.g., 1, 2, 3, etc.); […] (e.g., C. elegans, Compounds, Incubation, Read, etc.); VALUE and DESCRIPTION. […]
# [10] = NCATS anti-infectives library activity on the primary C. elegans qHTS viability assay (AID 1745855; calls by dose curve; further: potency means the concentration at half of the fitted maximal effect); settings: C. elegans worm area imaging, day 7
# How it was run: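 Viability is taken from GFP fluorescence of PE254-GFP-FLuc C. elegans imaged by laser cytometry over 7 days. Ten L1 worms per well grow at 21 °C on TOP10 E. coli capsules with titrated compound; levamisole marks toxicity.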
smiles,measurement,setting,value
CC[C@@H](CO)NC(=O)[C@@H]1C=C2c3cccc4c3c(cn4C)C[C@H]2N(C)C1,"activity change, negative = inhibition",[1],-1.19%
same,activity,[2],-2.9%
same,activity,[3],-4.59%
N#CC(C#N)=Cc1ccc(O)c(O)c1,"activity change, negative = inhibition",[1],1.06%
same,activity,[2],-6.68%
same,activity,[3],-1.74%
CC[N+](CC)(CC)CC,"activity change, negative = inhibition",[1],3.74%
same,activity,[2],-4.15%
same,activity,[3],4.2%
Nc1ccncc1,Potency,[1],30.6 µM (active)
same,activity,[2],-30.8%
same,activity,[3],-0.809%
O=c1c(O)c(-c2ccc(O)c(O)c2)oc2cc(O)cc(O)c12,outcome,[4],inactive
CC(C)=CCOc1c2occc2cc2ccc(=O)oc12,"activity change, negative = inhibition",[1],-1.68%
same,activity,[2],-26.3%
same,activity,[3],-3.85%
same,outcome,[4],inactive
same,outcome,[5],inactive
same,outcome,[6],inactive
same,Potency,[7],14.1 µM (active)
same,outcome,[8],inactive
NCC(CC(=O)O)c1ccc(Cl)cc1 (configuration not stated),outcome,[9],inactive
Cc1sc2c(c1C)C(c1ccc(Cl)cc1)=N[C@@H](CC(=O)OC(C)(C)C)c1nnc(C)n1-2,outcome,[9],inactive
same,Potency,[10],4.09 µM (active)
CN1C[C@H](CNC(=O)OCc2ccccc2)C[C@@H]2c3cccc4c3c(cn4C)C[C@H]21,"activity change, negative = inhibition",[1],5.68%
same,activity,[2],-16.1%
same,activity,[3],-5.43%
